In test [1] the target is T1, Tyrosine-protein kinase ITK/TSK (Homo sapiens) (UniProt Q08881).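 Also: values are mean percent inhibition of ITK from the GSK PKIS screen.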
T1 sequence (whole entry): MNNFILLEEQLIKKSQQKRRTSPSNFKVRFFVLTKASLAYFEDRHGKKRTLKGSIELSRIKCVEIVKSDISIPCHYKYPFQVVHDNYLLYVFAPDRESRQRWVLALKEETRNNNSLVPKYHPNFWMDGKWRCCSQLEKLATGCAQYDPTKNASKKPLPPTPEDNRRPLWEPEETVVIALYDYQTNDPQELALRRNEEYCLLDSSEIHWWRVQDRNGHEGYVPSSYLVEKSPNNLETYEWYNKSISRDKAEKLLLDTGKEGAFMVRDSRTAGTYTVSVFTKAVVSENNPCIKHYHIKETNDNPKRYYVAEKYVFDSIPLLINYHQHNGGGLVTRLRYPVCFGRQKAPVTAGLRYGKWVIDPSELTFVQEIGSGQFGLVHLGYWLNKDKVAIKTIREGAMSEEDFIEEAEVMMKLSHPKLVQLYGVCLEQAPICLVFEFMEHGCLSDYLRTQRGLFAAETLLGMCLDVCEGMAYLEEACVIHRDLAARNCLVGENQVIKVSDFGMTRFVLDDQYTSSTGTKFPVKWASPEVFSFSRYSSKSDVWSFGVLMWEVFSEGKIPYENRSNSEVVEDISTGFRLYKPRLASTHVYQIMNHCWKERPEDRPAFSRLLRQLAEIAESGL
Particulars: at 1 µM.

The target in test [2] is Tyrosine-protein kinase JAK1 (Homo sapiens) (UniProt P23458). To be noted: at 0.1 µM.
Chain of Tyrosine-protein kinase JAK1 (Homo sapiens) (P23458 whole entry): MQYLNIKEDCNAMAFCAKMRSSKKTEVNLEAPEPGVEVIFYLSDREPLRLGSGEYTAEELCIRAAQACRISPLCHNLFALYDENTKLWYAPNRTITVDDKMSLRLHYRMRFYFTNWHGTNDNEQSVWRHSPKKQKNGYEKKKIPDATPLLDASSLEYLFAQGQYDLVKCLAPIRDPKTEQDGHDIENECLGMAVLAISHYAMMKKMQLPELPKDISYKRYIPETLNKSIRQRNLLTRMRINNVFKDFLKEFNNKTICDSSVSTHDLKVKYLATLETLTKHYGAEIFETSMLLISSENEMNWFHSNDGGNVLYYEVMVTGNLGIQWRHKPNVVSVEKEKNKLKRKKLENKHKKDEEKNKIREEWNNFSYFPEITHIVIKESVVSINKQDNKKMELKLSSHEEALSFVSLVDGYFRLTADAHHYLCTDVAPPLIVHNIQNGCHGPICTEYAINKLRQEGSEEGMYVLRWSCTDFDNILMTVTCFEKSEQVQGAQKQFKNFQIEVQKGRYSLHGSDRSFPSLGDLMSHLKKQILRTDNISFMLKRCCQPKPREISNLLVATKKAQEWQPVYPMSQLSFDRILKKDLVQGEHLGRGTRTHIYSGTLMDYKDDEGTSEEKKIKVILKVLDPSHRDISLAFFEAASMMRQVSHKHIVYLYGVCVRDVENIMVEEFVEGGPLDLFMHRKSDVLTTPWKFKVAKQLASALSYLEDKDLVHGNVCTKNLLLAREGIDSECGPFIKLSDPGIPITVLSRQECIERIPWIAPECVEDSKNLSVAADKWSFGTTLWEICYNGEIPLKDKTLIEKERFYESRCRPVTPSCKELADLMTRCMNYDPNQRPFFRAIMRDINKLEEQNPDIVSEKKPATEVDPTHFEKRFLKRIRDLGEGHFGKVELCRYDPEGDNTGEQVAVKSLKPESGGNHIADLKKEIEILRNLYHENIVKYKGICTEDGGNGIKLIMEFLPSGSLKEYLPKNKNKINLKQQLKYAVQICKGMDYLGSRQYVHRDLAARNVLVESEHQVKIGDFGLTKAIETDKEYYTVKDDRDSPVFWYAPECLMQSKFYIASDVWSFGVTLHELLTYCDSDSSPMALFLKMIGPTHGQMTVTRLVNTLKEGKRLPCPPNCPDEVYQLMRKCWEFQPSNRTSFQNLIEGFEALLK
Test [3] has the same target. Particulars: at 1 µM.
Test [4] addresses Tyrosine-protein kinase JAK2 (Homo sapiens) (UniProt O60674). Particulars: at 0.1 µM.
The target is the same in test [5]. Particulars: at 1 µM.
In test [6] the target is T2, Tyrosine-protein kinase JAK3 (Homo sapiens) (UniProt P52333).
T2 sequence (whole entry): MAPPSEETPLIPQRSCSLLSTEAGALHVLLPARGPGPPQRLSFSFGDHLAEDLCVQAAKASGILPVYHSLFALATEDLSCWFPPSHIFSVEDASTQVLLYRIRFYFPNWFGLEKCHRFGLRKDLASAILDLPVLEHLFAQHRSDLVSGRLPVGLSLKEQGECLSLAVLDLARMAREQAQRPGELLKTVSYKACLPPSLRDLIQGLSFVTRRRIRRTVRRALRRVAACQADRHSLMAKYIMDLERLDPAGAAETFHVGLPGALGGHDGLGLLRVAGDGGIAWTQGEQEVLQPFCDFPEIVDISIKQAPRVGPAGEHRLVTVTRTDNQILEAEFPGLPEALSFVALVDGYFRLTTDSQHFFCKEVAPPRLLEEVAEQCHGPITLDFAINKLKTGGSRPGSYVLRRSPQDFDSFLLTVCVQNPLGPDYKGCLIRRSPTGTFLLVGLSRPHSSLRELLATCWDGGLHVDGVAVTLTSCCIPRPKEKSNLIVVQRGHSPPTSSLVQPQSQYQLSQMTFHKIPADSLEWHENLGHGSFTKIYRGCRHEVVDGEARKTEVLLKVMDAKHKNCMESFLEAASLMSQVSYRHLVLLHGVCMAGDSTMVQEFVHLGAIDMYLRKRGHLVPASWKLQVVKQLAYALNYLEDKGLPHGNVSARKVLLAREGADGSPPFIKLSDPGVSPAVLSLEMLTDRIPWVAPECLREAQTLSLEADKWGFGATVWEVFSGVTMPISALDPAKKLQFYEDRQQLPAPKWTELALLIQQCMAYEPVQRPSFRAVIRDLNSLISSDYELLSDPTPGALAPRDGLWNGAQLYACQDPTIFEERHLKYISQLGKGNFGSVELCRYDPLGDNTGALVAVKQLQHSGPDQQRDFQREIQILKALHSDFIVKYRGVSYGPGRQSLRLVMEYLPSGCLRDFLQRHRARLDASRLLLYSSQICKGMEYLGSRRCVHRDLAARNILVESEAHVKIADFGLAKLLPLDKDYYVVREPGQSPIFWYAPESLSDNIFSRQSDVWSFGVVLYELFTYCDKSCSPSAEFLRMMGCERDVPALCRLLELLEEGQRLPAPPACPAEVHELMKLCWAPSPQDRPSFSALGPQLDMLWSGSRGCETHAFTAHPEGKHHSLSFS
Particulars: at 0.1 µM.

In test [7] the target is T2, Tyrosine-protein kinase JAK3 (Homo sapiens). Particulars: at 1 µM.
Test [8] addresses Vascular endothelial growth factor receptor 2 (Homo sapiens) (UniProt P35968). Particulars: at 0.1 µM.
The target is the same in test [9]. Particulars: at 1 µM.
For test [10], the target named is Mast/stem cell growth factor receptor Kit (Homo sapiens) (UniProt P10721). Particulars: at 0.1 µM.
Chain of Mast/stem cell growth factor receptor Kit (Homo sapiens) (P10721 whole entry): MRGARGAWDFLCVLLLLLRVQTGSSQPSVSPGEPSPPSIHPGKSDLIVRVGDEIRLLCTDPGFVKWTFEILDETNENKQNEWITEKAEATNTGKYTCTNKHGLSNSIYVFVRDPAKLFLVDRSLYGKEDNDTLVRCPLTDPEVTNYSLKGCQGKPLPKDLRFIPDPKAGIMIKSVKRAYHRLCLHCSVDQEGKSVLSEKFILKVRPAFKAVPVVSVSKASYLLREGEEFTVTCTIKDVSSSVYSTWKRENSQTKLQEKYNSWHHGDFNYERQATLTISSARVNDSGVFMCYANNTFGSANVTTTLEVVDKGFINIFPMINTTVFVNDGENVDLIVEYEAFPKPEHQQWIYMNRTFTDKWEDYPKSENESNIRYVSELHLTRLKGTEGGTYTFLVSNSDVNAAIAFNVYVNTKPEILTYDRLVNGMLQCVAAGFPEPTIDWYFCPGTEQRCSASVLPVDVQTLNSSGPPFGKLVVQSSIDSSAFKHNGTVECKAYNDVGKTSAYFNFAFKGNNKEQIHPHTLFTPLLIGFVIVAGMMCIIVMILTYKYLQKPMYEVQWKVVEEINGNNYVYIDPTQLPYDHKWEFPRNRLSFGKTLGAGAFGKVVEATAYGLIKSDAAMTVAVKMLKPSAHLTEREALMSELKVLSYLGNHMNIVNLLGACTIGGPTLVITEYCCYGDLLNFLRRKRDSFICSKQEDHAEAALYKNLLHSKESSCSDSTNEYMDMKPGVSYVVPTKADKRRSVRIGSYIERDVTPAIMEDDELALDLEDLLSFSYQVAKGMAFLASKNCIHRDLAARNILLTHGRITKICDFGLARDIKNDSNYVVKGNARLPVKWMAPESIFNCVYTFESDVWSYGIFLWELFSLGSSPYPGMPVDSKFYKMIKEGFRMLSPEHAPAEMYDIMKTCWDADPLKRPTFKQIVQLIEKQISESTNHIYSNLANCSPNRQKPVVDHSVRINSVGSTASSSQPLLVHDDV
For test [11] the target is unchanged. Particulars: at 1 µM.
In test [12] the test system is Mast/stem cell growth factor receptor Kit (Homo sapiens), P10721 [D816V]. Particulars: at 0.1 µM.
Chain of Mast/stem cell growth factor receptor Kit (Homo sapiens), P10721 [D816V] (P10721 whole entry D816V): as the sequence (P10721 whole entry) above, with D816V counted along it
The test system is the same in test [13]. To be noted: at 1 µM.
Test [14] deals with Mast/stem cell growth factor receptor Kit (Homo sapiens), P10721 [T670I]. To be noted: at 0.1 µM.
Chain of Mast/stem cell growth factor receptor Kit (Homo sapiens), P10721 [T670I] (P10721 whole entry T670I): as the sequence (P10721 whole entry) above, with T670I counted along it
Test [15] shares this test system. Particulars: at 1 µM.
Test [16] has as its system Mast/stem cell growth factor receptor Kit (Homo sapiens), P10721 [V560G]. To be noted: at 0.1 µM.
Test [17] shares this test system. Particulars: at 1 µM.
The target in test [18] is Tyrosine-protein kinase Lck (Homo sapiens) (UniProt P06239). Particulars: at 0.1 µM.
Chain of Tyrosine-protein kinase Lck (Homo sapiens) (P06239 2-509 limits assumed): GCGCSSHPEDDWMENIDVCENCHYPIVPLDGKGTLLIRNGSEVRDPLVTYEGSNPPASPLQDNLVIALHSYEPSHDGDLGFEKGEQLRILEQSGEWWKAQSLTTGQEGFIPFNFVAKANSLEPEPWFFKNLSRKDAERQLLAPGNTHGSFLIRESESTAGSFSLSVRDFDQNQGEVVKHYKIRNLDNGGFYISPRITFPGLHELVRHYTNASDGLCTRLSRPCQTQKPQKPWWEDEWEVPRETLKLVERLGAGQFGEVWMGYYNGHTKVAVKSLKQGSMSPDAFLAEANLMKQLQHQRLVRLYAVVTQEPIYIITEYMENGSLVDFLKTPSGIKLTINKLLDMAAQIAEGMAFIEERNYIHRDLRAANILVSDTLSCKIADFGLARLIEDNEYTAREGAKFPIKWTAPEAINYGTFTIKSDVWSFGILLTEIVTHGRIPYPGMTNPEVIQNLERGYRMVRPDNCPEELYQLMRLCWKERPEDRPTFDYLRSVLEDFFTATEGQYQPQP
The target is the same in test [19]. Particulars: at 1 µM.
Test [20] deals with Leukocyte tyrosine kinase receptor (Homo sapiens) (UniProt P29376). Particulars: at 0.1 µM.
Chain of Leukocyte tyrosine kinase receptor (Homo sapiens) (P29376 whole entry): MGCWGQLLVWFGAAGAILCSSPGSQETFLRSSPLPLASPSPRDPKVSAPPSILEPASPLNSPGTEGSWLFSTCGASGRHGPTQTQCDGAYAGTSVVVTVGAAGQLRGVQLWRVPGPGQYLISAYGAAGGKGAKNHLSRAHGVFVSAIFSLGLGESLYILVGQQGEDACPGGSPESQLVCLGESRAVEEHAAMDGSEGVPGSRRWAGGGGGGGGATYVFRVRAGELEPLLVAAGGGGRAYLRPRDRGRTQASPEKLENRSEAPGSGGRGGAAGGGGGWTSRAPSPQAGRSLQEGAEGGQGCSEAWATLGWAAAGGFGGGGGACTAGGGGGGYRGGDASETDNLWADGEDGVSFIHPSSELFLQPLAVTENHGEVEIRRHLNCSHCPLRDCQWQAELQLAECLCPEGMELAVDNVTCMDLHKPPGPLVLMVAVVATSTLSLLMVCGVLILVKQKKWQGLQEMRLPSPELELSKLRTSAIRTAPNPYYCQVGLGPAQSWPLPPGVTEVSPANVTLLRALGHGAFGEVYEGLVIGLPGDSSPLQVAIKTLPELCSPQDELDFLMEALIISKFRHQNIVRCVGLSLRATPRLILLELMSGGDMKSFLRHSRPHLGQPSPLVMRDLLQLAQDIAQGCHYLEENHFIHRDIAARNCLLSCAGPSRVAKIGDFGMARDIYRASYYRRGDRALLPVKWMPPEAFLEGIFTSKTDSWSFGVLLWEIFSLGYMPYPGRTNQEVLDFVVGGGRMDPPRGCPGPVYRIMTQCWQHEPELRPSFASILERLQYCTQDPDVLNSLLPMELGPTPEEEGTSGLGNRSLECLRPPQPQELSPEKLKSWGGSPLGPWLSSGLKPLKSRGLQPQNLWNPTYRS

Several values for one entry are separate records, joined by “and”; a condition that tells them apart may be missing. Equal values may be shown once.

Chain of Vascular endothelial growth factor receptor 2 (Homo sapiens) (P35968 whole entry): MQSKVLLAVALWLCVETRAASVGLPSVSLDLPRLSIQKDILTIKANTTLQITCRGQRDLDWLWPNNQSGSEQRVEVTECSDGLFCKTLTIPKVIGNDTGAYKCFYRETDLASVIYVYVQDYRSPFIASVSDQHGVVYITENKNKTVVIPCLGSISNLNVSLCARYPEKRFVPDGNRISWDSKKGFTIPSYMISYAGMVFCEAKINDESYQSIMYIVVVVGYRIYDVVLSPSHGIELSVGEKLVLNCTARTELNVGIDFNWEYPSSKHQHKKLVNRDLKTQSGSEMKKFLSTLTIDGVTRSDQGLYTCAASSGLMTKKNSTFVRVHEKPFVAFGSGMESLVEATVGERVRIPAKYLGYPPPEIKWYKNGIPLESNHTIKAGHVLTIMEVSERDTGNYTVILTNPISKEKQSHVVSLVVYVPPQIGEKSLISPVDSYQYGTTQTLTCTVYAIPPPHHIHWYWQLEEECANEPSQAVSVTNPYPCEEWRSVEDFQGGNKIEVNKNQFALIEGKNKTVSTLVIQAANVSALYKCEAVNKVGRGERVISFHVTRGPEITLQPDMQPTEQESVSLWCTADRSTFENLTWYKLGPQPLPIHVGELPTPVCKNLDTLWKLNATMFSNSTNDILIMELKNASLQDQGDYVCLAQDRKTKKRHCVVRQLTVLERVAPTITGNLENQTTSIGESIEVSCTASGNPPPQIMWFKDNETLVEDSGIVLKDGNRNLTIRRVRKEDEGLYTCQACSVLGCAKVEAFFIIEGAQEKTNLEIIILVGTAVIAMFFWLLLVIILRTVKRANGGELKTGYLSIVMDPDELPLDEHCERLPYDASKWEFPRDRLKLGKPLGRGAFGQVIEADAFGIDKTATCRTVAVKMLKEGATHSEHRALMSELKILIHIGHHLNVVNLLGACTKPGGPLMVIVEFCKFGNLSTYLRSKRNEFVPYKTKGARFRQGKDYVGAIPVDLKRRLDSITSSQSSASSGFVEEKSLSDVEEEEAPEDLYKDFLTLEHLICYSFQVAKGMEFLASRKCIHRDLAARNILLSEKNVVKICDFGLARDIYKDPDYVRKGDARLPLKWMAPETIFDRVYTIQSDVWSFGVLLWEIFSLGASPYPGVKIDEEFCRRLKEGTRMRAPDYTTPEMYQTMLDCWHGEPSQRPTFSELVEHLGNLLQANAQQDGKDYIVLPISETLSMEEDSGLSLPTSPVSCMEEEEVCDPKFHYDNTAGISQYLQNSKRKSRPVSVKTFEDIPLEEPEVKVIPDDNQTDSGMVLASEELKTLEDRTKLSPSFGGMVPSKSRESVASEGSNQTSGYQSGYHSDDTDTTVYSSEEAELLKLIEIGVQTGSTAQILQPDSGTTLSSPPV
Chain of Mast/stem cell growth factor receptor Kit (Homo sapiens), P10721 [V560G] (P10721 whole entry V560G): as the sequence (P10721 whole entry) above, with V560G counted along it

For `O=C(O[C@H]1CN[C@H](C#Cc2cc3ncnc(Nc4ccc5c(cnn5Cc5ccccc5)c4)c3s2)C1)N1CCOCC1`, the inhibition – broadly, the drop in the measured response relative to a control, in per cent – in test [1] is -0.49%; in test [2], 0.1%; in test [3] it was 3.26%; in [4], -0.37%; in test [5], -1.59%; in test [6] it was -0.78%. The inhibition in test [7] was 1.24%; in test [8], -0.01%; in test [9], 8.91%; in [10], -3.59%; in [11], 0.9%; in test [12], -4.43%. Besides, the inhibition was -0.62% in test [13]; -1.83% in test [14]; -1.48% in [15]; -1.18% in [16]; -0.48% in test [17]; 0.34% in test [18]. In addition, the inhibition in test [19] was 6.67%; in [20], 0.04%.
With `Fc1ccc(Nc2nccc(-c3c(-c4ccc(C(F)(F)F)cc4)nn4ncccc34)n2)cc1F`, the inhibition was 2.42% in test [1]; 2.03% in [2]; 0.13% in [3]; 1.44% in [4]; 2.24% in test [5]; -1.12% in [6]. Also, the inhibition in [7] came to 0.59%; in [8], 5.73%; in test [9] it was 7.03%; in test [10] it was 4.14%; in test [11] it was 4.68%; in test [12], 2.15%. The inhibition in test [13] is 2.45%; in test [14] it was 0.78%; in [15], 2.14%; in [16], -1.76%; in test [17] it was 1.06%; in test [18] it was 3.17%. Besides, the results for the inhibition in test [19] and in test [20] were 0.53% and 2.82%, respectively.
For `CN1CCN(Cc2ccc(-c3cc4ncnc(Nc5ccc(OCc6cccc(F)c6)c(Cl)c5)c4s3)o2)CC1`, the inhibition in [1] was 2.43% and 2.68%; in test [2], 1.06% and 6.88%; in test [3], 3.27% and 18.5%; in test [4] it was 0.99% and 0.67%; in [5], 0.57% and 0.86%; in test [6] it was -2.47% and -0.74%. Further, the inhibition in test [7] was -1.79% and -0.23%; in test [8], 7.34% and 7.83%; in test [9] it was 24% and 24.2%; in [10], 3.38% and 6.79%; in test [11], 11.5% and 12.7%; in test [12], 3.79% and 5.98%. Besides, the inhibition in test [13] was 5.98% and 4.53%; in [14], 2.89% and 2.77%; in [15], 2.77% and 5.27%; in [16], -1.59% and -3.38%; in [17] it was 2.22% and 1.14%; in test [18], 4.76% and 7.19%. Moreover, the inhibition in [19] was 22.2% and 27.2%; in test [20] it was 3.61% and 4.17%.
For `CNC(=O)c1sc(-n2cnc3cc(OC)c(OC)cc32)cc1OCc1ccccc1C(F)(F)F`, the inhibition is 3.59% in [1]; 0.71% in [2]; 7.26% in test [3]; -0.02% in [4]; 0.52% in test [5]; -2.82% in test [6]. Further, the inhibition is -0.34% in [7]; 4.23% in test [8]; 12.4% in test [9]; 4.06% in test [10]; 6.11% in test [11]; 2.29% in test [12]. In addition, the inhibition is 6.55% in [13]; 1.67% in test [14]; 1.95% in test [15]; -0.58% in [16]; 0.44% in test [17]; 3.6% in [18]. The values for the inhibition in [19] and in test [20] were 11.9% and 2.32%, respectively.
As for `NS(=O)(=O)c1ccc(N/N=C2\C(=O)Nc3cccc(CCc4ccncc4)c32)cc1`, the inhibition in test [1] was 2.79%; in test [2], -0.35%; in test [3], 1.96%; in test [4], 0.5%; in test [5] it was 1.19%; in [6], 0.74%. Also, the inhibition in test [7] was determined as 5.91%; in test [8], 19.6%; in test [9], 46.7%; in [10], 27%; in test [11] it was 63.7%; in test [12], 2.92%. Further, the inhibition in test [13] is 5.18%; in [14] it was 6.45%; in test [15], 15%; in [16], 4.31%; in test [17], 14.1%; in test [18], 2.22%. Also, the results for the inhibition in test [19] and in test [20] were 5.75% and 1.69%, respectively.
`CS(=O)(=O)Nc1ccc(-c2ccc3c(NC(=O)C4CC4)n[nH]c3c2)cc1`: the inhibition is 4.27% in [1]; 2.35% in test [2]; -1.13% in test [3]; 1.06% in test [4]; 2.88% in test [5]; -0.85% in test [6]. For the same molecule, the inhibition worked out at 1.11% in test [7]; 4.26% in test [8]; 9.88% in test [9]; 1.72% in [10]; 6.32% in test [11]; 2.91% in test [12]. The inhibition in test [13] is 2.86%; in [14], 1.55%; in [15], 1.56%; in test [16] it was 0.02%; in test [17], 0.94%; in [18], 2.88%. In addition, the results for the inhibition in test [19] and in [20] were 8.63% and 4.21%, respectively.
For the molecule `O=C(O[C@H]1CN[C@H](C#Cc2cc3ncnc(Nc4ccc5c(ccn5Cc5cc(F)ccc5F)c4)c3s2)C1)N1CCOCC1`, the inhibition in [1] was 2.55%; in test [2] it was 5.05%; in test [3] it was 1.68%; in [4] it was 1.8%; in test [5], 1.6%; in [6] it was -1.37%. The inhibition came to 0.4% in [7]; 3.78% in [8]; 10.6% in test [9]; 2.29% in test [10]; 2.34% in test [11]; 3.87% in test [12]. Moreover, the inhibition in test [13] was 3.82%; in test [14] it was 3.88%; in [15] it was 2.88%; in [16] it was -0.88%; in [17] it was -2.32%; in test [18] it was 2.27%. In addition, the inhibition in [19] was 4.87%; in [20], 5.27%.

Values taken from ChEMBL document CHEMBL1961873, “Compounds: GSK PKIS; Assays: Nanosyn kinase panel” (2012).
